Pin1 inh: qHTS Assay to Find Inhibitors of Pin1. Pin1 FP peptide displacement, HiFluor488, 10 min. Potency, µM (doses to about 115 µM), actives largely listed as inhibitors. 0.009% of 390,000 active. AID 504891, 2011; active means well fitted inhibition curve with a large enough effect in the polarisation, with a control signal flat, not every such curve was filed as active; inconclusive means small, poorly fitted or top-dose-only effect, or effect the other way, or a change in a side signal; inactive means no such curve, though single readings can be large or run the other way; the % refers to the polarisation
Target sequence (Q13526 whole entry, looked up): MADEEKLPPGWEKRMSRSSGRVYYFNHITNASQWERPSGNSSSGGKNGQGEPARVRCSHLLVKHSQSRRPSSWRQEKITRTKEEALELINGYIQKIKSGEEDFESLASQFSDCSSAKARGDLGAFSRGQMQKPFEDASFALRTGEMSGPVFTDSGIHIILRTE
VDR inhibitor: Inhibitors of the vitamin D receptor (VDR): qHTS | Vitamin D3 receptor (Homo sapiens), P11473 | VDR-SRC2-3 peptide fluorescence polarization, 2 h | Potency, µM, hits mostly inhibitors | 0.93% of 400,000 active
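FP read-out; VDR + SRC2-3 coactivator peptide; 23 nl compound by pintool; 2 h RT incubation; reagents held at 4 deg C, protected from light.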
PLK1 PBD inh: qHTS for Inhibitors of PLK1-PDB (polo-like kinase 1 - polo-box domain): Primary Screen; Serine/threonine-protein kinase PLK1 (Homo sapiens), P53350; Plk1 PBD binding of FITC phosphopeptide, fluorescence polarization; Potency, µM, hits mostly inhibitors; 2.8% of 360,000 active; further: series mostly up to about 57 µM; nearly all actives have a fitted effect of over 65% in size
TDP1 block: qHTS Assay for Inhibitors of Tyrosyl-DNA Phosphodiesterase (TDP1); recombinant TDP1, AlphaScreen DNA substrate cleavage; Potency, µM (series often up to 130 µM), actives largely listed as inhibitors; Tyrosyl-DNA phosphodiesterase 1 (Homo sapiens), Q9NUW8; 0.28% of 350,000 active; further: nearly all actives have a fitted effect of over 40% in size
Target sequence (Q9NUW8 whole entry, looked up): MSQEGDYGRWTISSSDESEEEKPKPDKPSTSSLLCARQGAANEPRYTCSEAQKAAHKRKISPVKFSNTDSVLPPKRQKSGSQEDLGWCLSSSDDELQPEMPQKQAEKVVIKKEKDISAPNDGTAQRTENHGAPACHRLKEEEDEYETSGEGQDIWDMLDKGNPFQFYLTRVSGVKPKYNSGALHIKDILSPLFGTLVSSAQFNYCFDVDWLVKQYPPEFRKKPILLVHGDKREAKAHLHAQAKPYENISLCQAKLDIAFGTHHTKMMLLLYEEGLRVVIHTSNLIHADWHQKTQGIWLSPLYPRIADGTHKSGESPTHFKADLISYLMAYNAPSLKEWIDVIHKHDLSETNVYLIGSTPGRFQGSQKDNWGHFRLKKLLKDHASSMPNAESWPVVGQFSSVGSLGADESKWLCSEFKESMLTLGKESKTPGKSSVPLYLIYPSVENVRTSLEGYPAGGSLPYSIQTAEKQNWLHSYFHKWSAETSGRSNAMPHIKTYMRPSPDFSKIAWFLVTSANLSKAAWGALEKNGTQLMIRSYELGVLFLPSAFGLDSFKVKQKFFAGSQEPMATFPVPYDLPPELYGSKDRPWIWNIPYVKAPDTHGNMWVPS
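Recombinant human Tdp1 (E. coli-expressed, 1 nM final) preincubated with compounds 15 min at room temperature, then 5'-biotin/3'-phosphotyrosine-FITC DNA substrate (15 nM final) added for 5 min. AlphaScreen beads (10 ug/ml final) added 10 min; cleavage lowers signal.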
Tb PFK inh: qHTS Assay to Find Inhibitors of T. brucei phosphofructokinase | T. brucei PFK, ADP-Glo luminescence | Potency, µM (series often up to 57.5 µM), actives largely listed as inhibitors | 0.17% of 330,000 active | AID 485367, 2010; further: nearly all actives have a fitted effect of over 60% in size
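Luminescent ADP detection (ADP-Glo, two-step: ATP depletion then ADP-to-ATP conversion for luciferase) reported PFK activity after 45 min room-temperature reaction of 1.25 nM enzyme with 0.5 mM F6P and 0.1 mM ATP at pH 8.0.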
ASM inhibitor: Inhibitors of Secretory Acid Sphingomyelinase (S-ASM): qHTS; Sphingomyelin phosphodiesterase (Homo sapiens), P17405; placental ASM, HMU-PC fluorogenic substrate, 60 min; Potency, µM (titrated, usually from 57.5 µM), most hits filed as inhibitors; 0.006% of 340,000 active
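Human placenta-derived ASM preincubated with compound 10 min at room temperature, then reacted with 9 uM (final) fluorogenic HMU-PC substrate for 60 min at 37 C. Stop solution raises pH to 10; fluorescence read at Ex 386/Em 447 nm.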
Large screens that a line does not name were inactive; ! = not confirmed by another sample. Most compounds without a hit are left out; they make up all but 3.1% or so of the library. Unless noted, the call rests on the fitted dose curve; in most records, active means well fitted curve in the direction sought with a large enough effect; inconclusive means small, poorly fitted or top-dose-only effect, or another doubt; inactive means no such curve, though single readings can be large; an effect the other way counts as inactive or inconclusive.

Cc1nccn1CCCN1C(=O)OC2(CCCCC2)C1(C)O (stereo not drawn)	PLK1 PBD inh 21µM
O=C(O)CC/C(=C\c1ccc(N2CCCC2)c([N+](=O)[O-])c1)c1nc2ccccc2s1	VDR inhibitor inconclusive, PLK1 PBD inh 34µM, Tb PFK inh inconclusive (no result: Pin1 inh, TDP1 block)
COc1ccc(C(C)(C)C)cc1NC(=S)NCCN1CCOCC1	PLK1 PBD inh 24µM (no result: ASM inhibitor)
CC1OC(CC(=O)O)CC2=C1C(=O)c1c(O)cccc1C2=O (stereo not drawn)	VDR inhibitor 10µM, PLK1 PBD inh 2.4µM (no result: Pin1 inh, TDP1 block, Tb PFK inh)
Cc1ccc(S(=O)(=O)Nc2nnc(CC(C)(C)C)s2)cc1	PLK1 PBD inh 27µM (no result: TDP1 block)
CC[C@H](C)[C@H](NC(=O)[C@H](CCC(=O)O)NC(=O)[C@H](CO)NC(=O)[C@@H](NC(=O)[C@H](C)N)C(C)C)C(=O)N[C@@H](CCC(N)=O)C(=O)N[C@@H](CC(C)C)C(=O)N[C@@H](CCSC)C(=O)N[C@@H](Cc1cnc[nH]1)C(=O)N[C@@H](CC(N)=O)C(=O)N[C@@H](CC(C)C)C(=O)NCC(=O)N[C@@H](CCCCN)C(=O)N[C@@H](Cc1cnc[nH]1)C(=O)N[C@@H](CC(C)C)C(=O)N[C@@H](C)C(=O)N[C@@H](CO)C(=O)N[C@H](C(=O)N[C@@H](CCC(=O)O)C(=O)N[C@@H](CCCNC(=N)N)C(=O)N[C@@H](CCSC)C(=O)N[C@@H](CCC(N)=O)C(=O)N[C@@H](Cc1c[nH]c2ccccc12)C(=O)N[C@@H](CC(C)C)C(=O)N[C@@H](CCCNC(=N)N)C(=O)N[C@@H](CCCCN)C(=O)N[C@@H](CCCCN)C(=O)N[C@@H](CC(C)C)C(=O)N[C@@H](CCC(N)=O)C(=O)N[C@@H](CC(=O)O)C(=O)N[C@H](C(=O)N[C@@H](Cc1cnc[nH]1)C(=O)N[C@@H](CC(N)=O)C(=O)N[C@@H](Cc1ccccc1)C(=O)O)C(C)C)C(C)C	none (no result: Pin1 inh, PLK1 PBD inh, Tb PFK inh, ASM inhibitor)
Nc1ccc(N)c(C(=O)O)c1	Pin1 inh inconclusive, VDR inhibitor inconclusive, PLK1 PBD inh 24µM, TDP1 block 0.28µM, Tb PFK inh inconclusive
CCCCn1nnnc1NCc1cccnc1	PLK1 PBD inh 3µM
CCN(CC)c1ccc(C(=O)OCC(=O)NC2CCCCC2C)cc1 (stereo not drawn)	PLK1 PBD inh 29.9µM
CCOc1cc(C(=S)N2CCOCC2)ccc1OC	PLK1 PBD inh 24µM
CC(=O)c1ccc(N=Nc2ccc(C)cc2)cc1	none
C=CCNC(=O)c1cc(Cl)cc(Cl)c1	VDR inhibitor inconclusive, PLK1 PBD inh 30µM
N#CC1=C(SCC(=O)NCc2ccccc2)NC(=O)CC1c1ccco1 (stereo not drawn)	PLK1 PBD inh 9.5µM
Nc1cccc(-c2cn3cccnc3n2)c1	PLK1 PBD inh 30µM
CCCCOc1ccc(C2(C)NC(=O)NC2=O)cc1 (stereo not drawn)	VDR inhibitor 25µM, PLK1 PBD inh 7.5µM (no result: TDP1 block)
CC1(C)CC(=O)c2cnc(N)nc2C1	VDR inhibitor inconclusive, PLK1 PBD inh 27µM
Cc1cccc(C)c1NC(=O)C1CCCN(S(=O)(=O)c2c(C)noc2/C=C/N(C)C)C1 (stereo not drawn)	none (no result: PLK1 PBD inh, Tb PFK inh, ASM inhibitor)
CSCC[C@H](NC(=O)[C@H](CCCNC(=N)N)NC(=O)[C@H](Cc1ccc(O)cc1)NC(=O)[C@@H]1CCCN1C(=O)CNC(=O)[C@H](CCC(=O)O)NC(=O)[C@H](CC(=O)O)NC(=O)[C@H](CCCCN)NC(=O)[C@H](CCCCN)NC(=O)[C@H](CCC(=O)O)NC(=O)[C@H](C)N)C(=O)N[C@@H](CCC(=O)O)C(=O)N[C@@H](Cc1cnc[nH]1)C(=O)N[C@@H](Cc1ccccc1)C(=O)N[C@@H](CCCNC(=N)N)C(=O)N[C@@H](Cc1c[nH]c2ccccc12)C(=O)NCC(=O)N[C@@H](CO)C(=O)N1CCC[C@H]1C(=O)N1CCC[C@H]1C(=O)N[C@@H](CCCCN)C(=O)N[C@@H](CC(=O)O)C(=O)O	none (no result: Pin1 inh, PLK1 PBD inh, Tb PFK inh, ASM inhibitor)
COC(=O)c1ccc(COc2ccc(/C=N/Nc3cccc(C(=O)O)c3)cc2)cc1	PLK1 PBD inh inconclusive, TDP1 block 40µM (no result: Pin1 inh)
CCc1cccc(C)c1NC(=O)CSc1nc2ccccc2nc1Cc1ccccc1	none (no result: PLK1 PBD inh, Tb PFK inh, ASM inhibitor)
O=C1C(=Cc2ccncc2)CCCc2ccccc21	none (no result: Pin1 inh, VDR inhibitor, TDP1 block, Tb PFK inh, ASM inhibitor)
Cn1c(=O)c2c(=O)cc(NNC(=O)CC#N)[nH]c2n(C)c1=O	PLK1 PBD inh 30µM
S=c1nc[nH]c2c1ncn2-c1ccc(Cl)cc1	Pin1 inh inconclusive, VDR inhibitor inconclusive, PLK1 PBD inh 6µM (no result: TDP1 block, Tb PFK inh)
Cc1ccc(S(=O)(=O)Nc2nnc(C(C)(C)C)s2)cc1	PLK1 PBD inh 24µM (no result: TDP1 block)
CCCCCOc1ccc(C(=O)N(Cc2ccccc2)C2CCS(=O)(=O)C2)cc1 (stereo not drawn)	none (no result: PLK1 PBD inh, Tb PFK inh, ASM inhibitor)
Cc1ccc(C2=Nc3ccccc3NC(c3ccncc3)=N2)cc1	none (no result: PLK1 PBD inh, Tb PFK inh, ASM inhibitor)
O=C(NN1C(=O)C2CC=C(Cl)CC2C1=O)c1ccncc1 (stereo not drawn)	TDP1 block 35µM
CC(C(=O)Nc1ccc(O)cc1)c1cccc(C(=O)c2ccccc2)c1 (stereo not drawn)	PLK1 PBD inh 12µM
COc1cc(NC(=O)C/C(C)=N/NC(=O)C(=O)NC2CCCCC2)c(OC)cc1Cl	none
COc1cc(NC(=O)CSc2nccc(C)n2)c(C(=O)O)cc1OC	none
COc1ccc(C(c2nnnn2CC2CCCO2)N2CCN(c3ccc(F)cc3)CC2)cc1 (stereo not drawn)	PLK1 PBD inh 24µM
COc1cccc(NC(=O)CCS(=O)(=O)c2cc3c(cc2Cl)NC(=O)CO3)c1	Pin1 inh inconclusive
COCc1nnc(NS(=O)(=O)c2ccc(NC(C)=O)cc2)s1	none
COC(=O)[C@@]1(C)[C@H]2C(=O)N(Cc3ccccc3)C(=O)[C@H]2[C@H]2CN=C(SCC(=O)c3ccccc3)N21	VDR inhibitor 20µM, PLK1 PBD inh inconclusive
COc1cc(NCc2ccc3nc(N)nc(N)c3c2C)cc(OC)c1OC	VDR inhibitor 25µM (no result: Pin1 inh, PLK1 PBD inh, Tb PFK inh, ASM inhibitor)
Cc1ccc(C(=O)O)cc1	none (no result: Pin1 inh, VDR inhibitor, PLK1 PBD inh, Tb PFK inh, ASM inhibitor)
Cc1ccc(NC(=O)CN2C(=O)S/C(=C\c3cccn3-c3cccc(C(=O)O)c3)C2=O)cc1C	PLK1 PBD inh inconclusive (no result: Pin1 inh, TDP1 block)
COc1ccc(/C=C2\C(=O)ON=C2c2cccc([N+](=O)[O-])c2)cc1	none (no result: Pin1 inh, VDR inhibitor, PLK1 PBD inh, ASM inhibitor)
Cn1cc(C(=O)NCCc2ccccc2)c(=O)c2cc(S(=O)(=O)N3CCCCC3)ccc21	Pin1 inh inconclusive (no result: PLK1 PBD inh, Tb PFK inh, ASM inhibitor)
COc1cccc2c1Oc1ncccc1N(C(=O)CCC(=O)NCc1ccc(OC(C)C)cc1)C2	none (no result: PLK1 PBD inh, Tb PFK inh, ASM inhibitor)
COc1ccc2[nH]cc(CC(=O)O)c2c1	none
CN(C)c1ccc(-c2nc(-n3ccnc3)c3ccccc3n2)cc1	VDR inhibitor 25µM (no result: Pin1 inh, PLK1 PBD inh, TDP1 block, Tb PFK inh, ASM inhibitor)
C=CCNC(=O)N1CCc2nc(CCCC)c3c(c2C1)CO[C@@H](C)C3	none (no result: Pin1 inh, VDR inhibitor, PLK1 PBD inh, Tb PFK inh, ASM inhibitor)
COc1ccc(-c2cc(C(=O)N/N=C/c3ccc(OC)c(COCC(F)(F)C(F)F)c3)c3ccccc3n2)c(OC)c1	PLK1 PBD inh 3µM
CC1(C)[C@@H]2CC[C@]1(C)[C@@H](OC(=O)CSC#N)C2	VDR inhibitor 50µM (no result: Pin1 inh, PLK1 PBD inh, Tb PFK inh, ASM inhibitor)
COc1cc(C)c2c(c1C=O)Oc1c(c(C)c(O)c3c1C(O)OC3=O)OC2=O (stereo not drawn)	Pin1 inh inconclusive, VDR inhibitor 45µM (no result: TDP1 block)
O=C(Nc1cccc(Cl)c1N1CCOCC1)c1ccco1	none
Cc1cccc(N2CCN(C(=O)C3CCN(S(=O)(=O)c4cn(C)cn4)CC3)CC2)c1C	none (no result: PLK1 PBD inh, Tb PFK inh, ASM inhibitor)
CN=C(c1ccc(C)cc1)n1c(=S)nc(-c2ccc(C)cc2)n(C)c1=S	none
O=C(Oc1ccc(/C=N/Nc2ccccc2)cc1)c1ccccc1	none
COc1ccc(/C=C2\SC(=S)N(CCCC(=O)Nc3ccccn3)C2=O)cc1OC	Pin1 inh inconclusive
CCOC(=O)c1c(-c2ccc(OC)cc2)csc1NC(=O)CCN1C(=O)c2ccccc2C1=O	PLK1 PBD inh 11µM
Cc1cc(C)c(C(=O)c2cccs2)c(C)c1	none (no result: TDP1 block, Tb PFK inh)
Cc1ccc(-c2cn3cccnc3n2)cc1	none

Assay outcomes deposited in PubChem BioAssay by National Center for Advancing Translational Sciences (NCATS).
